# Measured values: the supplement of paper PMC4466140
# Experiments:
# Assay in all cases: SPOT peptide array binding signal intensity (averaged, normalized) (arbitrary units (background-subtracted, floor 0; scale differs between SH3 domains)); higher = stronger binding of the SH3 domain to the peptide
# AgAbp1 = molecular target: AgAbp1
# Protocol: (§1)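 GST-tagged SH3 domains from S. cerevisiae (Sc), A. gossypii (Ag), C. albicans (Ca) and S. pombe (Sp) were incubated at 10 ug/ml overnight at 4 C on cellulose SPOT membranes carrying 292 synthetic 15-mer peptides mined from the S. cerevisiae proteome (cysteines replaced by serines). Binding was detected with anti-GST antibody, HRP secondary and chemiluminescence, quantified with Genespotter, and reported as normalized spot intensities averaged over biological replicates.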
# AgBbc1 = molecular target: AgBbc1
# Protocol: as §1
# AgBem1-D1 = molecular target: AgBem1-D1
# Protocol: as §1
# AgBzz1-D1 = molecular target: AgBzz1-D1
# Protocol: as §1
# AgBzz1-D2 = molecular target: AgBzz1-D2
# Protocol: as §1
# AgCyk3 = molecular target: AgCyk3
# Protocol: as §1
# AgFus1 = molecular target: AgFus1
# Protocol: as §1
# AgHof1 = molecular target: AgHof1
# Protocol: as §1
# AgHse1 = molecular target: AgHse1
# Protocol: as §1
# AgLsb1 = molecular target: AgLsb1
# Protocol: as §1
# AgLsb4 = molecular target: AgLsb4
# Protocol: as §1
# AgMyo5 = molecular target: AgMyo5
# Protocol: as §1
# AgNbp2 = molecular target: AgNbp2
# Protocol: as §1
# AgRvs167 = molecular target: AgRvs167
# Protocol: as §1
# AgSho1 = molecular target: AgSho1
# Protocol: as §1
# AgSla1-D1-D2 = molecular target: AgSla1-D1-D2
# Protocol: as §1
# AgSla1-D3 = molecular target: AgSla1-D3
# Protocol: as §1
# CaAbp1-D1 = molecular target: CaAbp1-D1
# Protocol: as §1
# CaAbp1-D2 = molecular target: CaAbp1-D2
# Protocol: as §1
# CaBbc1 = molecular target: CaBbc1
# Protocol: as §1
# CaBem1-D1 = molecular target: CaBem1-D1
# Protocol: as §1
# CaBzz1-D1 = molecular target: CaBzz1-D1
# Protocol: as §1
# CaBzz1-D2 = molecular target: CaBzz1-D2
# Protocol: as §1
# CaCyk3 = molecular target: CaCyk3
# Protocol: as §1
# CaFus1 = molecular target: CaFus1
# Protocol: as §1
# CaHof1 = molecular target: CaHof1
# Protocol: as §1
# CaHse1 = molecular target: CaHse1
# Protocol: as §1
# CaLsb1 = molecular target: CaLsb1
# Protocol: as §1
# CaLsb4 = molecular target: CaLsb4
# Protocol: as §1
# CaMyo5 = molecular target: CaMyo5
# Protocol: as §1
# CaNbp2 = molecular target: CaNbp2
# Protocol: as §1
# CaRvs167 = molecular target: CaRvs167
# Protocol: as §1
# CaRvs167-3 = molecular target: CaRvs167-3
# Protocol: as §1
# CaSho1 = molecular target: CaSho1
# Protocol: as §1
# CaSla1-D1-D2 = molecular target: CaSla1-D1-D2
# Protocol: as §1
# CaSla1-D3 = molecular target: CaSla1-D3
# Protocol: as §1
# ScAbp1 = molecular target: ScAbp1
# Protocol: as §1
# ScBbc1 = molecular target: ScBbc1
# Protocol: as §1
# ScBem1-D1 = molecular target: ScBem1-D1
# Protocol: as §1
# ScBzz1-D1 = molecular target: ScBzz1-D1
# Protocol: as §1
# ScBzz1-D2 = molecular target: ScBzz1-D2
# Protocol: as §1
# ScCyk3 = molecular target: ScCyk3
# Protocol: as §1
# ScFus1 = molecular target: ScFus1
# Protocol: as §1
# ScHof1 = molecular target: ScHof1
# Protocol: as §1
# ScHse1 = molecular target: ScHse1
# Protocol: as §1
# ScLsb1 = molecular target: ScLsb1
# Protocol: as §1
# ScLsb2 = molecular target: ScLsb2
# Protocol: as §1
# ScLsb3 = molecular target: ScLsb3
# Protocol: as §1
# ScLsb4 = molecular target: ScLsb4
# Protocol: as §1
# ScMyo3 = molecular target: ScMyo3
# Protocol: as §1
# ScMyo5 = molecular target: ScMyo5
# Protocol: as §1
# ScNbp2 = molecular target: ScNbp2
# Protocol: as §1
# ScPex13 = molecular target: ScPex13
# Protocol: as §1
# ScRvs167 = molecular target: ScRvs167
# Protocol: as §1
# ScSho1 = molecular target: ScSho1
# Protocol: as §1
# ScSla1-D1-D2 = molecular target: ScSla1-D1-D2
# Protocol: as §1
# ScSla1-D3 = molecular target: ScSla1-D3
# Protocol: as §1
# SpAbp1-D1 = molecular target: SpAbp1-D1
# Protocol: as §1
# SpBbc1 = molecular target: SpBbc1
# Protocol: as §1
# SpBzz1-D1 = molecular target: SpBzz1-D1
# Protocol: as §1
# SpBzz1-D2 = molecular target: SpBzz1-D2
# Protocol: as §1
# SpCyk3 = molecular target: SpCyk3
# Protocol: as §1
# SpHof1 = molecular target: SpHof1
# Protocol: as §1
# SpHof1-2 = molecular target: SpHof1-2
# Protocol: as §1
# SpHof1-3 = molecular target: SpHof1-3
# Protocol: as §1
# SpHse1 = molecular target: SpHse1
# Protocol: as §1
# SpLsb1 = molecular target: SpLsb1
# Protocol: as §1
# SpLsb4 = molecular target: SpLsb4
# Protocol: as §1
# SpMyo1 = molecular target: SpMyo1
# Protocol: as §1
# SpNbp2 = molecular target: SpNbp2
# Protocol: as §1
# SpPex13 = molecular target: SpPex13
# Protocol: as §1
# SpRvs167 = molecular target: SpRvs167
# Protocol: as §1
# SpSla1-D1-D2 = molecular target: SpSla1-D1-D2
# Protocol: as §1
# SpSla1-D3 = molecular target: SpSla1-D3
# Protocol: as §1
binder,measurement,setting,value
KRKRRLPVSEDTNTK,SPOT peptide array binding signal intensity,AgAbp1,42.5
same,SPOT peptide array binding signal intensity,AgBbc1,25
same,SPOT peptide array binding signal intensity,AgBem1-D1,322
same,SPOT peptide array binding signal intensity,AgBzz1-D1,26.5
same,SPOT peptide array binding signal intensity,AgBzz1-D2,47.5
same,SPOT peptide array binding signal intensity,AgCyk3,1
same,SPOT peptide array binding signal intensity,AgFus1,519
same,SPOT peptide array binding signal intensity,AgHof1,87
same,SPOT peptide array binding signal intensity,AgHse1,656
same,SPOT peptide array binding signal intensity,AgLsb1,1.5
same,SPOT peptide array binding signal intensity,AgLsb4,46.5
same,SPOT peptide array binding signal intensity,AgMyo5,1.5
same,SPOT peptide array binding signal intensity,AgNbp2,213
same,SPOT peptide array binding signal intensity,AgRvs167,3.5
same,SPOT peptide array binding signal intensity,AgSho1,53
same,SPOT peptide array binding signal intensity,AgSla1-D1-D2,25.5
same,SPOT peptide array binding signal intensity,AgSla1-D3,7
same,SPOT peptide array binding signal intensity,CaAbp1-D1,514
same,SPOT peptide array binding signal intensity,CaAbp1-D2,626
same,SPOT peptide array binding signal intensity,CaBbc1,97
same,SPOT peptide array binding signal intensity,CaBem1-D1,3
same,SPOT peptide array binding signal intensity,CaBzz1-D1,85
same,SPOT peptide array binding signal intensity,CaBzz1-D2,69.8
same,SPOT peptide array binding signal intensity,CaCyk3,24
same,SPOT peptide array binding signal intensity,CaFus1,1030
same,SPOT peptide array binding signal intensity,CaHof1,0.5
same,SPOT peptide array binding signal intensity,CaHse1,49
same,SPOT peptide array binding signal intensity,CaLsb1,0.75
same,SPOT peptide array binding signal intensity,CaLsb4,154
same,SPOT peptide array binding signal intensity,CaMyo5,3
same,SPOT peptide array binding signal intensity,CaNbp2,255
same,SPOT peptide array binding signal intensity,CaRvs167,8.67
same,SPOT peptide array binding signal intensity,CaRvs167-3,9.75
same,SPOT peptide array binding signal intensity,CaSho1,288
same,SPOT peptide array binding signal intensity,CaSla1-D1-D2,8
same,SPOT peptide array binding signal intensity,CaSla1-D3,8.75
same,SPOT peptide array binding signal intensity,ScAbp1,30
same,SPOT peptide array binding signal intensity,ScBbc1,30
same,SPOT peptide array binding signal intensity,ScBem1-D1,183
same,SPOT peptide array binding signal intensity,ScBzz1-D1,15.5
same,SPOT peptide array binding signal intensity,ScBzz1-D2,16.5
same,SPOT peptide array binding signal intensity,ScCyk3,143
same,SPOT peptide array binding signal intensity,ScFus1,298
same,SPOT peptide array binding signal intensity,ScHof1,3.5
same,SPOT peptide array binding signal intensity,ScHse1,1340
same,SPOT peptide array binding signal intensity,ScLsb1,1.5
same,SPOT peptide array binding signal intensity,ScLsb2,11
same,SPOT peptide array binding signal intensity,ScLsb3,562
same,SPOT peptide array binding signal intensity,ScLsb4,16
same,SPOT peptide array binding signal intensity,ScMyo3,5.75
same,SPOT peptide array binding signal intensity,ScMyo5,6.75
same,SPOT peptide array binding signal intensity,ScNbp2,210
same,SPOT peptide array binding signal intensity,ScPex13,0.5
same,SPOT peptide array binding signal intensity,ScRvs167,16.3
same,SPOT peptide array binding signal intensity,ScSho1,808
same,SPOT peptide array binding signal intensity,ScSla1-D1-D2,261
same,SPOT peptide array binding signal intensity,ScSla1-D3,103
same,SPOT peptide array binding signal intensity,SpAbp1-D1,214
same,SPOT peptide array binding signal intensity,SpBbc1,3
same,SPOT peptide array binding signal intensity,SpBzz1-D1,40
same,SPOT peptide array binding signal intensity,SpBzz1-D2,≤ 0
same,SPOT peptide array binding signal intensity,SpCyk3,6.5
same,SPOT peptide array binding signal intensity,SpHof1,150
same,SPOT peptide array binding signal intensity,SpHof1-2,12
same,SPOT peptide array binding signal intensity,SpHof1-3,602
same,SPOT peptide array binding signal intensity,SpHse1,391
same,SPOT peptide array binding signal intensity,SpLsb1,5.75
same,SPOT peptide array binding signal intensity,SpLsb4,268
same,SPOT peptide array binding signal intensity,SpMyo1,3.5
same,SPOT peptide array binding signal intensity,SpNbp2,331
same,SPOT peptide array binding signal intensity,SpPex13,8.5
same,SPOT peptide array binding signal intensity,SpRvs167,2.83
same,SPOT peptide array binding signal intensity,SpSla1-D1-D2,≤ 0
same,SPOT peptide array binding signal intensity,SpSla1-D3,6
VQKRKLPLPGSIASA,SPOT peptide array binding signal intensity,AgAbp1,40
same,SPOT peptide array binding signal intensity,AgBbc1,39.2
same,SPOT peptide array binding signal intensity,AgBem1-D1,7.25
same,SPOT peptide array binding signal intensity,AgBzz1-D1,47.8
same,SPOT peptide array binding signal intensity,AgBzz1-D2,90.2
same,SPOT peptide array binding signal intensity,AgCyk3,0.5
same,SPOT peptide array binding signal intensity,AgFus1,≤ 0
same,SPOT peptide array binding signal intensity,AgHof1,24.6
same,SPOT peptide array binding signal intensity,AgHse1,58.5
same,SPOT peptide array binding signal intensity,AgLsb1,≤ 0
same,SPOT peptide array binding signal intensity,AgLsb4,≤ 0
same,SPOT peptide array binding signal intensity,AgMyo5,6.25
same,SPOT peptide array binding signal intensity,AgNbp2,≤ 0
same,SPOT peptide array binding signal intensity,AgRvs167,0.75
same,SPOT peptide array binding signal intensity,AgSho1,1.5
same,SPOT peptide array binding signal intensity,AgSla1-D1-D2,6.5
same,SPOT peptide array binding signal intensity,AgSla1-D3,≤ 0
same,SPOT peptide array binding signal intensity,CaAbp1-D1,419
same,SPOT peptide array binding signal intensity,CaAbp1-D2,782
same,SPOT peptide array binding signal intensity,CaBbc1,442
same,SPOT peptide array binding signal intensity,CaBem1-D1,13
same,SPOT peptide array binding signal intensity,CaBzz1-D1,94
same,SPOT peptide array binding signal intensity,CaBzz1-D2,44.6
same,SPOT peptide array binding signal intensity,CaCyk3,≤ 0
same,SPOT peptide array binding signal intensity,CaFus1,≤ 0
same,SPOT peptide array binding signal intensity,CaHof1,≤ 0
same,SPOT peptide array binding signal intensity,CaHse1,≤ 0
same,SPOT peptide array binding signal intensity,CaLsb1,≤ 0
same,SPOT peptide array binding signal intensity,CaLsb4,≤ 0
same,SPOT peptide array binding signal intensity,CaMyo5,0.5
